{"source": "PubChem BioAssay AID1117361", "about": "(Southern Research Institute, 2015)", "note": "The campaign covered roughly 3,600 compounds. About 900 (25%) were called active. How the calls were made is not given here. Only a sample is shown. Entries with a potency or affinity are not part of this list."}
{"target": "Protein Tat (Human immunodeficiency virus type 1 group M subtype B (isolate HXB2)) (UniProt P04608)", "assay": "HIV-1 Tat–TAR interaction blockers – biochemical, fluorescence polarization, FAM-labeled TAR RNA, counter-screen for Vif-APOBEC3G degradation inhibitor project, dose response (AID 1117361)", "conditions": "Tat-TAR RNA binding; series mostly up to 100 µM"}
{"compound": "Cc1sc(-c2ccncc2)nc1OC(=O)c1ccccc1", "outcome": "inactive"}
{"compound": "COc1ccc(S(=O)(=O)NC2CC(C)(C)NC(C)(C)C2)c(C)c1C", "outcome": "inactive"}
{"compound": "Cc1sc2nc(C)n(/N=C/c3ccccc3O)c(=O)c2c1C", "outcome": "inactive"}
{"compound": "C=CCNC(=O)c1cc(=O)c2ccccc2o1", "outcome": "inactive"}
{"compound": "Cc1nn(-c2ccc(Cl)cc2)c2[nH]c(=O)c(CNCc3ccc4c(c3)OCO4)cc12", "outcome": "inactive"}
{"compound": "O=c1oc(/C=C/c2ccccc2)nc2sc3c(c12)CCC3", "outcome": "inactive"}
{"compound": "O=[N+]([O-])c1cc(C(F)(F)F)ccc1N1CCN(S(=O)(=O)c2ccc3ccccc3c2)CC1", "outcome": "inactive"}
{"compound": "COC(=O)C1=C(Nc2ccc(OC)cc2)C=C(C)C(C(=O)OC)C1c1ccc(C)cc1", "note": "(configuration not stated)", "outcome": "inactive"}
{"compound": "CC1(C)CC(NS(=O)(=O)c2ccccc2)CC(C)(C)N1", "outcome": "inactive"}
{"compound": "CC1(C)C2CCC1(C)C(NC1=NCCC1)C2", "note": "(configuration not stated)", "outcome": "inactive"}
{"compound": "CC(=NCc1ccc2c(c1)OCO2)C1=C(O)c2ccccc2C1=O", "outcome": "inactive"}
{"compound": "CCCN(CCC)C(=O)c1cc(-c2ccc3c(c2)OCO3)nc2ccccc12", "outcome": "inactive"}
{"compound": "CC(OC(=O)CC1CCCC1)C(=O)Nc1ccc(Cl)cn1", "note": "(configuration not stated)", "outcome": "inactive"}
{"compound": "Nn1c(SCC(=O)NC2CCCc3ccccc32)nnc1-c1cccs1", "note": "(configuration not stated)", "outcome": "inactive"}
{"compound": "COc1ccccc1CNS(=O)(=O)c1cccc(S(=O)(=O)N2CCOCC2)c1", "outcome": "inactive"}
{"compound": "COC(=O)C1C2CCC(C2)C1C(=O)OCC(=O)c1ccc(C)cc1", "note": "(configuration not stated)", "outcome": "inactive"}
{"compound": "CC(C)CC(=O)N(c1ccc(F)cc1)C1C=CS(=O)(=O)C1", "note": "(configuration not stated)", "outcome": "inactive"}
{"compound": "O=C(CCl)N1N=C(c2ccco2)CC1c1ccco1", "note": "(configuration not stated)", "outcome": "inactive"}
{"compound": "Cc1cc(C)cc(NC(=S)NC(=O)CCN2C(=O)c3ccccc3C2=O)c1", "outcome": "inactive"}
{"compound": "CCCCOc1cccc(C(=O)NC(=S)Nc2ccc(Cl)c(C(=O)O)c2)c1", "outcome": "inactive"}
{"compound": "CC(=O)Nc1ccc(S(=O)(=O)Nc2cccc(-c3nc4ccccc4o3)c2)cc1", "outcome": "inactive"}
{"compound": "CCc1ccc(-c2cc(C(=O)Nc3ccc(S(=O)(=O)NC(C)=O)cc3)c3ccccc3n2)cc1", "outcome": "inactive"}
{"compound": "COc1ccc(N2CCN(c3nc4ccccc4nc3NS(=O)(=O)c3ccccc3)CC2)cc1", "outcome": "inactive"}
{"compound": "COC(=O)c1ccc(C)c(NS(=O)(=O)c2ccc(NC(C)=O)cc2)c1", "outcome": "inactive"}
{"compound": "COc1ccc(NCc2nnc(SCC(=O)N3CCCc4ccccc43)o2)cc1", "outcome": "inactive"}
{"compound": "O=c1oc(-c2cccnc2)nc2ccccc12", "outcome": "inactive"}
{"compound": "FC(F)Oc1ccccc1NC(=S)Nc1cccnc1", "outcome": "inactive"}
{"compound": "CC(C)(C)c1ccc(NC(=S)NCc2cccnc2)cc1", "outcome": "inactive"}
{"compound": "COc1ccc(N2C(=O)C3CCCN3C2c2ccc(C)cc2)cc1", "note": "(configuration not stated)", "outcome": "inactive"}
{"compound": "CS(=O)(=O)N1CCC(C(=O)NCCc2ccccc2)CC1", "outcome": "inactive"}
{"compound": "Cn1c(CNC(=O)C2CCCCC2)cc2cc(Cl)ccc21", "outcome": "inactive"}
{"compound": "CC(CN1CCN(C)CC1)OC(=O)c1ccccc1Cl", "note": "(configuration not stated)", "outcome": "inactive"}
{"compound": "COc1ccc(C)cc1NC(=O)c1[nH]c(C)c(C(C)=O)c1C", "outcome": "inactive"}
{"compound": "COc1ccccc1N1CCN(C(=O)C(F)F)CC1", "outcome": "inactive"}
{"compound": "O=C(NCc1ccc(N2CCCC2=O)cc1)NC1CCCCC1", "outcome": "inactive"}
{"compound": "Cc1ccc2nc(C3CCN(CC(=O)Nc4ccc5c(c4)OCCO5)CC3)[nH]c2c1", "outcome": "inactive"}
{"compound": "O=C1NC2(CCCCC2)NN1c1ccccc1", "outcome": "inactive"}
{"compound": "O=C(O)c1ccc2c(c1)C(c1ccccc1)OC2=O", "note": "(configuration not stated)", "outcome": "inactive"}
{"compound": "Cc1cc(C)c2c(c1)[C@@H]1C=CC[C@@H]1[C@H](c1ccc(S(=O)(=O)N3CCOCC3)cc1)N2", "outcome": "inactive"}
{"compound": "CCC(C)NS(=O)(=O)c1ccc(S(=O)(=O)N(CC(=O)Nc2ccccc2)CC2CCCO2)cc1", "note": "(configuration not stated)", "outcome": "inactive"}
{"compound": "COc1ccccc1S(=O)(=O)Cc1ccc(C(=O)N2CCN(c3ccccn3)CC2)o1", "outcome": "inactive"}
{"compound": "CCN1CCN(CCCNC(=O)c2ccc3c(c2)NC(=O)c2ccccc2S3)CC1", "outcome": "inactive"}
{"compound": "CC1(C)CC(=O)C2=C(C1)N(Cc1ccc(F)cc1)C(=O)C2(NC(=O)c1cccnc1)C(F)(F)F", "note": "(configuration not stated)", "outcome": "inactive"}
{"compound": "CC(=O)Nn1cc2c(=O)n(C)c(=O)n(C)c2c1", "outcome": "inactive"}
{"compound": "CCN(CC)CCN1C(=O)c2ccccc2NC1c1ccc(N(C)C)cc1", "note": "(configuration not stated)", "outcome": "inactive"}
{"compound": "COc1cc(NC(=O)c2cc3nc(C)cc(C)n3n2)c(OC)cc1Cl", "outcome": "inactive"}
{"compound": "Cc1ccc2c(c1)c(CC(=O)Nc1ccc(C)c(F)c1)c(C(=O)O)n2C", "outcome": "inactive"}
{"compound": "Nc1ccc(-c2nc3cc(N)ccc3n2CCO)cc1", "outcome": "inactive"}
{"compound": "COc1ccc(S(=O)(=O)NCc2ccccn2)c(Cl)c1Cl", "outcome": "inactive"}
{"compound": "CCN(CC)CCNC(=O)CCn1c(=S)[nH]c2cc3c(cc2c1=O)OCO3", "outcome": "inactive"}
{"compound": "C=CCn1cc(-c2ccccc2)cc(C#N)c1=O", "outcome": "inactive"}
{"compound": "Cc1ccc(CSc2nc3c(c(N(C)C)n2)CCCC3)cc1", "outcome": "inactive"}
{"compound": "CCN(CC)CCCNC(=O)CSc1nc(-c2cccs2)cc(C(F)(F)F)n1", "outcome": "inactive"}
{"compound": "COC(=O)/C=c1\\sc2n(c1=O)C(C)=CC(C)(C)N=2", "outcome": "inactive"}
{"compound": "CCOC(=O)CCC(=O)N1CCOCCN(C(=O)CCC(=O)OCC)CCOCC1", "outcome": "inactive"}
{"compound": "Cc1ccc(N=Cc2nc(-c3ccc(C)cc3)oc2O)cc1", "outcome": "inactive"}
{"compound": "CC(C)(C)NC(=O)CSc1nnc(-c2ccccn2)n1Cc1ccccc1", "outcome": "inactive"}
{"compound": "COc1ccc(CNC(=O)c2c(-c3cc(Cl)c(OC)c(Cl)c3)noc2C)cc1", "outcome": "inactive"}
{"compound": "OCCCNc1ncnc2c1[nH]c1ccccc12", "outcome": "inactive"}
{"compound": "CC(=O)Nc1cccc(-c2cc(-c3c(Cl)cccc3Cl)no2)c1", "outcome": "inactive"}
{"compound": "O=C(CCn1nc(-c2ccccc2)ccc1=O)N1CCCC1", "outcome": "inactive"}
{"compound": "CN1CCN(S(=O)(=O)c2ccc(NC(=S)NC(=O)c3ccc(Cl)cc3)cc2)CC1", "outcome": "inactive"}
{"compound": "Cc1cccc(OCCCC(=O)NC(C)c2ccccc2)c1", "note": "(configuration not stated)", "outcome": "inactive"}
{"compound": "CCn1c(=O)cc(N2CCC3(CC2)OCCO3)[nH]c1=O", "outcome": "inactive"}
{"compound": "Cn1cc(Cl)c(C(=O)Nc2nc3ccccc3s2)n1", "outcome": "inactive"}
{"compound": "CCC(C)(c1nnnn1-c1c(C)cccc1C)N(N=O)c1ccccc1Cl", "note": "(configuration not stated)", "outcome": "inactive"}
{"compound": "CSCCC(NS(=O)(=O)c1ccc2c(c1)oc(=O)n2C)C(=O)NC1CCCc2ccccc21", "note": "(configuration not stated)", "outcome": "inactive"}
{"compound": "COc1ccc(S(N)(=O)=O)cc1C(=O)OCC(=O)NC(C)(C#N)C1CC1", "note": "(configuration not stated)", "outcome": "inactive"}
{"compound": "O=c1cc(O)nc(SCc2ccccc2Cl)[nH]1", "outcome": "inactive"}
{"compound": "CSc1nc(N)c(C#N)c(-c2ccccc2Cl)c1C#N", "outcome": "inactive"}
{"compound": "COc1ccc(C2(O)CCN(Cc3nnnn3Cc3ccc(F)cc3)CC2)cc1", "outcome": "inactive"}
{"compound": "CC(C)(C)NCCCCOc1ccc(F)cc1", "outcome": "inactive"}
{"compound": "CCOc1ccc(NC(=O)c2ccccc2NS(C)(=O)=O)cc1", "outcome": "inactive"}
{"compound": "Cc1c(O)nc(SCC(=O)Nc2ccc3c4c(cccc24)CC3)n(-c2ccc(F)cc2)c1=O", "outcome": "inactive"}
{"compound": "CCOc1ccc(NC(=O)Cn2cncc2-c2ccc([N+](=O)[O-])cc2)cc1", "outcome": "inactive"}
{"compound": "Cc1cc(C)nc(N2N=C(C(C)(C)C)CC2=O)n1", "outcome": "inactive"}
{"compound": "COc1cc2cc(C(c3nnnn3C3CCCC3)N(C)C3CCCCC3)c(=O)[nH]c2cc1OC", "note": "(configuration not stated)", "outcome": "inactive"}
{"compound": "COCCn1nnnc1C(c1cc2ccc(C)cc2[nH]c1=O)N(Cc1ccco1)Cc1cccs1", "note": "(configuration not stated)", "outcome": "inactive"}
{"compound": "CCCN(CC(=O)Nc1ccccc1OC)C(=O)CSc1ccc(Br)cc1C", "outcome": "inactive"}
{"compound": "COc1cccc(NC(=O)CSc2nnnn2C(C)C)c1", "outcome": "inactive"}
{"compound": "COc1ccc(NC(=O)CSc2nnc(C)n2Cc2ccccc2)cc1", "outcome": "inactive"}
{"compound": "CSc1nc(C)cc(SCC(=O)Nc2ccccc2)n1", "outcome": "inactive"}
{"compound": "COc1ccc(NC(=O)CSc2nc(C)cc(C)n2)cc1", "outcome": "inactive"}
{"compound": "CC(=O)Nc1c(O)nc(SCC(=O)Nc2ccc(C(C)=O)cc2)[nH]c1=O", "outcome": "inactive"}
{"compound": "CCN(CC)S(=O)(=O)c1ccc(NC(=O)CSc2nnc(-c3cccc(OC)c3)n2C)cc1", "outcome": "inactive"}
{"compound": "Cc1ccc[n+](CC(=O)c2cc3ccccc3oc2=O)c1", "outcome": "inactive"}
{"compound": "CCCc1nc(SCc2cccnc2)c2c(=O)n(C)c(=O)n(C)c2n1", "outcome": "inactive"}
{"compound": "O=C(NCc1ccc2c(c1)OCO2)C1CCCN1C(=O)Nc1ccccc1", "note": "(configuration not stated)", "outcome": "inactive"}
{"compound": "CCn1c(=O)oc2cc(NC(=O)CCl)ccc21", "outcome": "inactive"}
{"compound": "COC(=O)Cn1ncn2c(cc3oc(C)cc32)c1=O", "outcome": "inactive"}
{"compound": "O=C(Cn1c(/C=C/c2ccccc2)nc2ccccc21)Nc1ccc(F)cc1", "outcome": "inactive"}
{"compound": "O=C(Nc1ccc2nc(-c3ccccc3)[nH]c2c1)c1cccs1", "outcome": "inactive"}
{"compound": "CCCCN(CCCC)S(=O)(=O)c1ccc(NC(=O)Cc2cccs2)cc1", "outcome": "inactive"}
{"compound": "Cc1ccnc(NS(=O)(=O)c2ccc(NC(=O)Cc3cccs3)cc2)n1", "outcome": "inactive"}
{"compound": "CC(C)OCCCNC(=O)c1cccs1", "outcome": "inactive"}
{"compound": "CN(Cc1cn(C)nc1-c1cccc(Cl)c1)Cc1nccn1C", "outcome": "inactive"}
{"compound": "N#Cc1nc(Cc2ccccc2)oc1NCCCn1ccnc1", "outcome": "inactive"}
{"compound": "O=C(COc1ccc(F)cc1)Nc1ccc(-n2cnnn2)cc1", "outcome": "inactive"}
{"compound": "CCOC(=O)C1CCN(C(=O)C2CCN(c3nc4ccc(OC)cc4s3)CC2)CC1", "outcome": "inactive"}
{"compound": "Cn1c(CN2CCCC2)nc2cc(NC(=O)Nc3ccccc3)ccc21", "outcome": "inactive"}
{"compound": "O=C(Nc1ccc2c(c1)OCCO2)N1CCN(c2ccccc2)CC1", "outcome": "inactive"}
{"compound": "CCOC(=O)C1CCCN(CCC(=O)Nc2ccc3c(c2)CCC3)C1", "note": "(configuration not stated)", "outcome": "inactive"}
{"compound": "C/C(=C/C(=O)NCc1ccccc1)C(=O)O", "outcome": "inactive"}
{"compound": "CN(C)c1ccc(N/C=C/C(=O)c2ccco2)cc1", "outcome": "inactive"}
{"compound": "O=C(Nc1ccccc1C(F)(F)F)c1cc(-c2ccc(O)cc2)on1", "outcome": "inactive"}
{"compound": "O=C(CN(C(=O)CCNC(=O)c1ccco1)c1ccccc1)NC1CCCC1", "outcome": "inactive"}
{"compound": "COc1ccc(/C=C/C2=NC(=C\\N(C)C)/C(=O)O2)cc1", "outcome": "inactive"}
{"compound": "Nc1nnc(CC2=CCCCC2)s1", "outcome": "inactive"}
{"compound": "CCOc1ccc(/C=C2\\NC(=S)NC2=O)cc1", "outcome": "inactive"}
{"compound": "O=C(Cn1[nH]c(=O)c2ccccc2c1=O)OCC(=O)N(Cc1ccccc1)Cc1ccccc1", "outcome": "inactive"}
{"compound": "CC(C)Cc1ccc(C(C)C(=N)N)cc1", "note": "(configuration not stated)", "outcome": "inactive"}
{"compound": "CC(C)N(C(=O)CO/N=C/c1cccc([N+](=O)[O-])c1)C(C)C", "outcome": "inactive"}
